Assay outcomes: PubChem BioAssay, University of Kansas High Throughput Screening Laboratory
The entries come from a sample that favours hits as a whole.
mHTT CaM bind = disrupts binding of mutant huntingtin to calmodulin; AlphaScreen His-mHTT/GST-CaM binding, luminescence; hit rate 3.6% among 190,000; inhibition, % at 15 µM; P42858;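 further: 0% = both proteins with DMSO and 100% = one protein alone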
Target sequence (P42858 whole entry, looked up, stated change not applied): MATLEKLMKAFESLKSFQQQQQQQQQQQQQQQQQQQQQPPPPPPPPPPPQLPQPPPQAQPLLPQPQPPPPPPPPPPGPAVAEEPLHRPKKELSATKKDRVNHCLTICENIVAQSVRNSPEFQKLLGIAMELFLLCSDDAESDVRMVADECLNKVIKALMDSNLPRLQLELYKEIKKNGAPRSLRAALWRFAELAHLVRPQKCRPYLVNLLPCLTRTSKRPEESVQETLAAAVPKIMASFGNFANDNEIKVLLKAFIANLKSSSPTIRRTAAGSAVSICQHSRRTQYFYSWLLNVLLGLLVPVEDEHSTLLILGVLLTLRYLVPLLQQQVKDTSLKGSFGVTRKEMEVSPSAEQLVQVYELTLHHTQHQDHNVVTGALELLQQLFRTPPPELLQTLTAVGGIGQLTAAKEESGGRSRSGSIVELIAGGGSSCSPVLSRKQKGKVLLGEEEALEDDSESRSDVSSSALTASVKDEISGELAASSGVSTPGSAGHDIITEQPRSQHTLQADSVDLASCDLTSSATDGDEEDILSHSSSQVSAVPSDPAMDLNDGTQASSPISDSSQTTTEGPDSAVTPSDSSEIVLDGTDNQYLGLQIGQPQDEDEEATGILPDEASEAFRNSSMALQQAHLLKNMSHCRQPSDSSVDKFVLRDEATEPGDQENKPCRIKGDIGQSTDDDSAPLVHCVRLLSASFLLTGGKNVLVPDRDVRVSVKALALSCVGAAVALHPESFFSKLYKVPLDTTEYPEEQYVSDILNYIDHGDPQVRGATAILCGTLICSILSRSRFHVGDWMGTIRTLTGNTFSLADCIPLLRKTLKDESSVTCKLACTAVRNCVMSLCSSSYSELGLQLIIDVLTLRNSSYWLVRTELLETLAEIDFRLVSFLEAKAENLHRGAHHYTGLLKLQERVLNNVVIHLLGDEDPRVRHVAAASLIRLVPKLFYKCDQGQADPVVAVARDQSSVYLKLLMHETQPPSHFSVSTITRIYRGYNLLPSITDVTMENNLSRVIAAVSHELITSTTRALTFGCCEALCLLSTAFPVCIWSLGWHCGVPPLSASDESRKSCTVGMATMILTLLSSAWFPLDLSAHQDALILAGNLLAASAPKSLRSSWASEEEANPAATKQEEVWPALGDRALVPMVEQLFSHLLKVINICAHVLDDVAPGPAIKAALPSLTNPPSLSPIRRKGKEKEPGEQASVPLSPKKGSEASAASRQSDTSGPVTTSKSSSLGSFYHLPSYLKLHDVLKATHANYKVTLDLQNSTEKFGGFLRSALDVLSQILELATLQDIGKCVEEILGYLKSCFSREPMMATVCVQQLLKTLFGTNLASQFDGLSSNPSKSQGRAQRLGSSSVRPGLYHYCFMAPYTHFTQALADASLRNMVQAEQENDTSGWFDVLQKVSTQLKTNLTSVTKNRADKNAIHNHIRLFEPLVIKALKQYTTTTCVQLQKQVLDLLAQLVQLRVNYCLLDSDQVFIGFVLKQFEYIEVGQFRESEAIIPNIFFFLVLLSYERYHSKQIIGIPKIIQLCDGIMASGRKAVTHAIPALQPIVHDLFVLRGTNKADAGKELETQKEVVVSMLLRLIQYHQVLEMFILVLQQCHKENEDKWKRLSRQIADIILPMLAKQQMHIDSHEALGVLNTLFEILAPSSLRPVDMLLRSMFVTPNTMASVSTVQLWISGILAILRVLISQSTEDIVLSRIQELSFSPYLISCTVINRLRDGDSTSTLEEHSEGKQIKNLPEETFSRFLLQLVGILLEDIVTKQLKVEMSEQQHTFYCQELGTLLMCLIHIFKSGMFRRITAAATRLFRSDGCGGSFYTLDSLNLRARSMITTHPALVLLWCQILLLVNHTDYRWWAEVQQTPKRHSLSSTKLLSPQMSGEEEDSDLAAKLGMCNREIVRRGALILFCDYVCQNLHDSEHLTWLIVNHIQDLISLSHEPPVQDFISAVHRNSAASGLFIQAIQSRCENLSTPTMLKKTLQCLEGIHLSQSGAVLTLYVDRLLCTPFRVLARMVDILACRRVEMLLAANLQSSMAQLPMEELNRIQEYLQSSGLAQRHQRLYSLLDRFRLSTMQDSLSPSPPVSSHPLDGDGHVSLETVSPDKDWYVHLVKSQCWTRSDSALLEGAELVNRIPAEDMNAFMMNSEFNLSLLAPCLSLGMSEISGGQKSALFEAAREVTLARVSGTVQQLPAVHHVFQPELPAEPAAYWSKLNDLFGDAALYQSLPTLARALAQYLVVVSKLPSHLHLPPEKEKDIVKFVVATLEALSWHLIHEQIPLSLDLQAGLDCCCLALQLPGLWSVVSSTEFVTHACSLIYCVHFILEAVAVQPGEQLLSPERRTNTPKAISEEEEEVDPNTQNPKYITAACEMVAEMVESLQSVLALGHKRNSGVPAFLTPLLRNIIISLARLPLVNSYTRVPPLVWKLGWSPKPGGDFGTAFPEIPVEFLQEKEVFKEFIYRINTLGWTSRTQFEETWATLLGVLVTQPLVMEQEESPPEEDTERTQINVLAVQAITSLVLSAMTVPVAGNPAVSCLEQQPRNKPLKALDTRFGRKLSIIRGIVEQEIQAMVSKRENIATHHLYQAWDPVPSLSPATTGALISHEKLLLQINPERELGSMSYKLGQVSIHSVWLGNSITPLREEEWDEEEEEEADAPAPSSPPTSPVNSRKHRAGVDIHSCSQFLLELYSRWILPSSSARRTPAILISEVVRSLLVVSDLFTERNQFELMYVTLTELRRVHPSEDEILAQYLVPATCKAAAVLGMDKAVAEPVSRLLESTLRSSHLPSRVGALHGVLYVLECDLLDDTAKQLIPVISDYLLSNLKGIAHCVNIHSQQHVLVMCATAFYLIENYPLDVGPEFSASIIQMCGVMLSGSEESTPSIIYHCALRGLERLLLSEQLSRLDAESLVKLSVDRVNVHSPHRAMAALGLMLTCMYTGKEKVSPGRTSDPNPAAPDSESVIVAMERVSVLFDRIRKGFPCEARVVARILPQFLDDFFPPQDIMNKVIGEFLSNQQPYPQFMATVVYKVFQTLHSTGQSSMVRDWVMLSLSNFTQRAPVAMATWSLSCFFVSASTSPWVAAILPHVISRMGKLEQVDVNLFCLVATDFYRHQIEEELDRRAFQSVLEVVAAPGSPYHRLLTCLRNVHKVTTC
Pf apPOL inh = Pf-apPOL DNA polymerase inhibition. Recombinant Pf-apPOL, molecular beacon fluorescence, 1.5 h. inhibition, % at 10 µM. hit rate 0.25% among 210,000. AID 1794808
An asterisk follows results filed as active; x = no result shown. No stated cut-off is given here; in the data, active means inhibition above about 50%; inactive means the rest.

SMILES	mHTT CaM bind	Pf apPOL inh
Cc1noc(C)c1CCNC(=O)c1ccc2c(c1)N(C)C(=O)C1CCCCN21 (stereo unspecified)	15	3
Cc1ccc2c(c1)N(Cc1ccc(C(=O)NCC(C)C)cc1)C(=O)CO2	-6	-1
COc1ccc([N+](=O)[O-])cc1NC(=O)C1CC(=O)NC(=N)S1 (stereo unspecified)	1	59*
CCCCN(C)CCCNC(=O)CC(C(=O)N1CCc2ccccc21)n1ccnc1 (stereo unspecified)	-3	-14
COc1ccccc1NC(=O)C1=C(C)Nc2nc3ccccc3n2C1c1ccc(Cl)cc1 (stereo unspecified)	51*	0
CC(C)c1ccc(C2C3=C(CCCC3=O)NC3=C2C(=O)c2ccccc23)cc1 (stereo unspecified)	75*	-4
COc1ccc(-c2nc(SCc3ccccc3F)c3c(=O)n(C)c(=O)n(C)c3n2)cc1	-6	-1
COc1cc(C2Nc3c(Cl)cccc3C3C=CCC32)cc(OC)c1OC (stereo unspecified)	70*	-4
O=C(NCCc1csc(C2CCN(C(=O)c3ccccc3F)CC2)n1)C1CCC1	-2	-6
Cc1cc(OC(=O)C=Cc2ccc3c(c2)OCO3)c([N+](=O)[O-])c(=O)[nH]1	77*	8
CN(C)C(=NS(=O)(=O)c1ccc(Cl)cc1)c1ccc(Cl)cc1	4	-2
CCCn1ncc(N2CCC(C(=O)N3CCOCC3)CC2)cc1=O	-4	-4
COC(=O)Oc1cc2oc(=O)sc2cc1Cl	22	0
O=C(c1ccccc1)N1CCC(CCNS(=O)(=O)c2ccc(F)c(Cl)c2)CC1	22	1
CCN1C(=O)c2cccnc2Sc2cc(C(=O)N3CCCC3)ccc21	-2	5
Cc1cc(C)cc(NC(=O)Cc2nc(-c3ccccn3)n[nH]2)c1	78*	-9
O=C1C(=O)N(c2ccccn2)C(c2ccccc2F)C1=C(O)c1ccccc1 (stereo unspecified)	-3	0
COc1nn(C)cc1C(=O)Nc1cc(C)nn1-c1nc2ccccc2s1	-10	-4
CCc1ccc(-c2nc3c(c(=O)[nH]2)CN(C(=O)C(C)(C)CCl)CC3)cc1	0	8
Clc1ccc(N2COc3cc4c(cc3C2)OCO4)cc1	12	-8
Cc1nc2c(C(=O)NC3CC3)cnn2c(C)c1Cc1cccc(Br)c1	92*	-4
Cc1cc(C(=O)Nc2nnc(-c3ccn(C)n3)o2)c(C)o1	20	-2
CCCNC1=C(N(C(C)=O)c2cccc(F)c2)C(=O)c2ccccc2C1=O	27	-15
O=S(=O)(NCc1ccccc1F)c1c[nH]c2ncccc12	-11	-2
CC1=NOC(=O)/C1=C/c1ccc(OCc2ccc(C)cc2)c(Cl)c1	33	-5
SMILES	mHTT CaM bind	Pf apPOL inh
Cc1ccc2nc(NCc3cccnc3)c(C=NCc3cccnc3)c(=O)n2c1	3	-2
COCCc1noc(COC2CCCN(Cc3ccc[nH]3)C2)n1 (stereo unspecified)	31	-4
O=C(CSc1nnc(-c2ccncc2)n1-c1ccccc1)NN=Cc1cn(-c2ccccc2)nc1-c1ccc(Cl)cc1	x	22
COc1cccc(/C=C2\C(=O)NN(c3ccccc3)C2=O)c1OC	6	-7
CC(=O)NC1=NC(=O)/C(=C/c2ccc(F)cc2)S1	-6	-4
O=C1[C@H](Cc2ccccc2)NCCCC[C@H](c2ccc(Cl)cc2)N1Cc1ccccc1	37	-6
Cc1ccc(NC(=O)c2coc(=O)c3ccccc23)c(Cl)c1	6	-3
COc1cccc(Oc2coc3cc(OC(=O)c4ccccc4)ccc3c2=O)c1	-1	-13
CC(=O)Nc1ccc(CNc2ccc3c(c2)CCC3)cc1	39	4
COc1ccc(C2/C=C\CN[C@@H](Cc3ccccc3)C(=O)N2Cc2ccc(F)cc2)cc1 (stereo partly specified)	64*	0
COc1ccccc1/C=C1\SC(=O)N(c2ccc(Cl)cc2)C1=O	2	-3
COc1cc(C=C2C(=O)c3ccccc3C2=O)ccc1OCc1ccc(C(=O)O)cc1	6	3
O=C(NC(Nc1ccccc1)C(Cl)(Cl)Cl)c1ccc(Br)cc1 (stereo unspecified)	57*	4
COc1cc(C2=N/C(=C\c3ccccc3Cl)C(=O)O2)cc(OC)c1OC	-6	1
COc1ccc2nsnc2c1	x	-2
O=C1c2ccccc2C(=O)N1CC1c2ccccc2CCN1S(=O)(=O)c1ccc(F)c(F)c1 (stereo unspecified)	0	-5
O=C(CN1C(=O)C(c2ccccc2)=NC12CCCC2)Nc1ccc(F)c(F)c1	5	-10
Cc1ccc2nc(Cc3ccccc3)c(NC(=O)C3CCCCC3)n2c1	54*	29
CC(C)=CCCC(C)=CCOc1cc2c(C(=O)O)c(C)oc2cc1Br	16	-7
COc1ccc(Nc2ncc3c(n2)CCN(Cc2ccccc2OC)C3)c(OC)c1	45	-3
CCCC(=O)NC(c1ccco1)c1cc([N+](=O)[O-])c2cccnc2c1O (stereo unspecified)	100*	5
CCCNC(=O)N1CCN(c2nc(Cc3ccccc3)c3c(c2C#N)CC(C)(C)OC3)CC1	0	5
COc1ccc(C=C2Oc3c(ccc4c3CN(Cc3ccco3)CO4)C2=O)c(OC)c1OC	66*	-24
CCCCOc1ccc(C(=O)Nc2cccc(C(=O)O)c2)cc1	0	-3
CCn1c(SCC(=O)Nc2cc(Cl)cc(Cl)c2)nnc1-c1ccccc1	-4	-2
SMILES	mHTT CaM bind	Pf apPOL inh
N=c1n(CCO)c2ccccc2n1Cc1ccc(Cl)c(Cl)c1	13	-8
CC(C)(C)C1CCc2c(sc3c2C(=O)NC(c2ccc(O)c([N+](=O)[O-])c2)N3)C1 (stereo unspecified)	59*	-5
COc1cc(C(=O)Nc2ccc(S(=O)(=O)Nc3ccc(F)cc3)cc2)cc(OC)c1OC	12	4
Cc1ccc(-n2cc(-c3ccc4c(c3)OCO4)[nH]c2=O)cc1Cl	86*	-8
CC(C)C(=O)N1CCN(Cc2noc(-c3cccc4ccccc34)n2)CC1	30	8
Cc1ccc(-c2cc(C(=O)N3CCN(c4ccc(F)cc4)CC3)ccn2)s1	74*	33
CCOC1=CC(=Cc2c(N)n3nc(COc4ccccc4)sc3nc2=O)C=CC1=O	31	0
Cc1nn(C)cc1C(C)NC(=O)c1cn2ccccc2n1 (stereo unspecified)	-1	-2
Cn1cc(C2=CCN(C(=O)NCc3cccc(F)c3)CC2)c2cccnc21	50*	-5
N#Cc1cc(Cc2ccc(N)c(C#N)c2)ccc1N	2	-38
O=C(c1cn(-c2ccc(F)cc2F)c(=O)c2ccccc12)N1CCC(Cc2ccccc2)CC1	61*	-4
CC(=O)Nc1ccc(NC2=CC(=NS(=O)(=O)c3ccccc3)c3ccccc3C2=O)cc1	71*	-2
CCOc1cccc(N2C(=O)NC(=O)/C(=C\c3ccc(Oc4ccc([N+](=O)[O-])cn4)cc3)C2=O)c1	50*	-7
COc1cc2c(cc1OC)C(COc1ccc([N+](=O)[O-])cc1)N(C(=O)C13CC4CC(CC(C4)C1)C3)CC2 (stereo unspecified)	23	-6
CC(Oc1ccccc1)C(=O)N1CCC(n2nc(-c3ccsc3)ccc2=O)CC1 (stereo unspecified)	71*	2
c1cc(-c2nc(C34CC5CC(CC(C5)C3)C4)cs2)ccc1-c1csnn1	x	4
CCN1CCN(c2ncc3c(n2)CCN(Cc2cccc(C)c2)C3)CC1	79*	-2
Cc1c(Cc2ccccc2)sc(NC(=O)Nc2ccccc2)c1C(N)=O	17	-6
Cc1ccc(NCN2C(=O)C3CC=C(Cl)CC3C2=O)cc1 (stereo unspecified)	64*	-10
CC(C)(C)C1CC=C2C(C#N)=C(N)C(C#N)(C#N)C(CCc3ccccc3)C2C1 (stereo unspecified)	65*	-12
